Source: the supplement of paper PMC12282887
± gives the standard deviation of the averaged measurements.

What was measured:
Assay in all cases: promoter activity interaction Z-score (Lux/OD deviation from empty-vector control); higher = stronger promoter induction by the compound
[1] = test system: E. coli BW25113 acrABp lux reporter
Summary of the method: (§1)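 At 37°C, E. coli BW25113 reporter cultures in 40 µl LB Lennox in 384-well plates were read for OD600 and luminescence every 30 min for 12 h. Windows were 0–8 h for wild type and 1–9 h for deletion strains, and wells under 10% of the median growth value were removed. The score is the Z-transformed residual of growth-normalised luminescence against a control fit.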

[2] = test system: E. coli BW25113 marRABp lux reporter
Summary of the method: as §1

[3] = test system: E. coli BW25113 micFp lux reporter
Summary of the method: as §1

[4] = test system: E. coli BW25113 ompFp lux reporter
Summary of the method: as §1

[5] = test system: E. coli BW25113 robp lux reporter
Summary of the method: as §1

[6] = test system: E. coli BW25113 soxSp lux reporter
Summary of the method: as §1

[7] = test system: E. coli BW25113 tolCp lux reporter
Summary of the method: as §1

[8] = 0.0012 µg/ml, genetic background: wild type
[9] = 0.0012 µg/ml, genetic background: ΔmarA
[10] = 0.0012 µg/ml, genetic background: Δrob
[11] = 0.0012 µg/ml, genetic background: ΔsoxS
[12] = 0.0024 µg/ml, genetic background: wild type
[13] = 0.0024 µg/ml, genetic background: ΔmarA
[14] = 0.0024 µg/ml, genetic background: Δrob
[15] = 0.0024 µg/ml, genetic background: ΔsoxS
[16] = 0.0048 µg/ml, genetic background: wild type
[17] = 0.0048 µg/ml, genetic background: ΔmarA
[18] = 0.0048 µg/ml, genetic background: Δrob
[19] = 0.0048 µg/ml, genetic background: ΔsoxS
[20] = 0.01 µg/ml, genetic background: wild type
[21] = 0.01 µg/ml, genetic background: ΔmarA
[22] = 0.01 µg/ml, genetic background: Δrob
[23] = 0.01 µg/ml, genetic background: ΔsoxS

Q: How did the “promoter activity interaction Z-score” value [1, 8] turn out when `CO/N=C(\C(=O)N[C@@H]1C(=O)N2C(C(=O)O)=C(COC(C)=O)CS[C@H]12)c1csc(N)n1` [Cefotaxime] was run?
A: -0.284 ± 0.025

Q: What about the “promoter activity interaction Z-score” value [1, 9] of the same compound?
A: 0.0868 ± 0.9

Q: What about the “promoter activity interaction Z-score” value [1, 10] of the same compound?
A: -0.103 ± 0.27

Q: What about the “promoter activity interaction Z-score” value [1, 11] of the same compound?
A: -0.098 ± 0.18

Q: What about the “promoter activity interaction Z-score” value [1, 12] of the same compound?
A: -0.0863 ± 0.2

Q: What about the “promoter activity interaction Z-score” value [1, 13] of the same compound?
A: -0.059 ± 0.93

Q: And the “promoter activity interaction Z-score” value [1, 14]?
A: 0.00639 ± 0.18

Q: And the “promoter activity interaction Z-score” value [1, 15]?
A: 0.118 ± 0.16

Q: What about the “promoter activity interaction Z-score” value [1, 16] of the same compound?
A: -0.23 ± 0.15

Q: What about the “promoter activity interaction Z-score” value [1, 17] of the same compound?
A: 0.42 ± 0.9

Q: And the “promoter activity interaction Z-score” value [1, 18]?
A: -0.311 ± 0.072

Q: What about the “promoter activity interaction Z-score” value [1, 19] of the same compound?
A: -0.148 ± 0.096

Q: What about the “promoter activity interaction Z-score” value [1, 20] of the same compound?
A: -0.274 ± 0.025

Q: And the “promoter activity interaction Z-score” value [1, 21]?
A: -1.6 ± 0.042

Q: What about the “promoter activity interaction Z-score” value [1, 22] of the same compound?
A: -0.154 ± 0.33

Q: And the “promoter activity interaction Z-score” value [1, 23]?
A: 0.212 ± 0.064

Q: And the “promoter activity interaction Z-score” value [2, 8]?
A: -0.109 ± 0.032

Q: And the “promoter activity interaction Z-score” value [2, 9]?
A: -0.16 ± 0.041

Q: And the “promoter activity interaction Z-score” value [2, 10]?
A: -0.227 ± 0.0043

Q: What about the “promoter activity interaction Z-score” value [2, 11] of the same compound?
A: -0.0693 ± 0.13

Q: What about the “promoter activity interaction Z-score” value [2, 12] of the same compound?
A: 0.0203 ± 0.031

Q: What about the “promoter activity interaction Z-score” value [2, 13] of the same compound?
A: -0.118 ± 0.093

Q: What about the “promoter activity interaction Z-score” value [2, 14] of the same compound?
A: 0.021 ± 0.12

Q: What about the “promoter activity interaction Z-score” value [2, 15] of the same compound?
A: -0.0591 ± 0.15

Q: What about the “promoter activity interaction Z-score” value [2, 16] of the same compound?
A: -0.2 ± 0.023

Q: And the “promoter activity interaction Z-score” value [2, 17]?
A: -0.394 ± 0.27

Q: And the “promoter activity interaction Z-score” value [2, 18]?
A: -0.171 ± 0.25

Q: What about the “promoter activity interaction Z-score” value [2, 19] of the same compound?
A: -0.214 ± 0.072

Q: What about the “promoter activity interaction Z-score” value [2, 20] of the same compound?
A: 0.0434 ± 0.19

Q: And the “promoter activity interaction Z-score” value [2, 21]?
A: -0.126 ± 0.0051

Q: What about the “promoter activity interaction Z-score” value [2, 22] of the same compound?
A: 0.448 ± 0.33

Q: What about the “promoter activity interaction Z-score” value [2, 23] of the same compound?
A: 0.448 ± 0.066

Q: What about the “promoter activity interaction Z-score” value [3, 8] of the same compound?
A: 0.00627 ± 0.0068

Q: And the “promoter activity interaction Z-score” value [3, 9]?
A: -0.0578 ± 0.08

Q: And the “promoter activity interaction Z-score” value [3, 10]?
A: 0.0368 ± 0.11

Q: And the “promoter activity interaction Z-score” value [3, 11]?
A: -0.0273 ± 0.11

Q: What about the “promoter activity interaction Z-score” value [3, 12] of the same compound?
A: -0.0766 ± 0.15

Q: What about the “promoter activity interaction Z-score” value [3, 13] of the same compound?
A: 0.0449 ± 0.11

Q: What about the “promoter activity interaction Z-score” value [3, 14] of the same compound?
A: 0.0295 ± 0.15

Q: And the “promoter activity interaction Z-score” value [3, 15]?
A: -0.18 ± 0.098

Q: What about the “promoter activity interaction Z-score” value [3, 16] of the same compound?
A: -0.0576 ± 0.36

Q: And the “promoter activity interaction Z-score” value [3, 17]?
A: -0.223 ± 0.19

Q: And the “promoter activity interaction Z-score” value [3, 18]?
A: 0.0329 ± 0.18

Q: And the “promoter activity interaction Z-score” value [3, 19]?
A: -0.198 ± 0.15

Q: What about the “promoter activity interaction Z-score” value [3, 20] of the same compound?
A: -0.5 ± 0.52

Q: What about the “promoter activity interaction Z-score” value [3, 21] of the same compound?
A: -0.278 ± 0.011

Q: And the “promoter activity interaction Z-score” value [3, 22]?
A: -0.0107 ± 0.074

Q: And the “promoter activity interaction Z-score” value [3, 23]?
A: -0.133 ± 0.077

Q: And the “promoter activity interaction Z-score” value [4, 8]?
A: -0.111 ± 0.025

Q: And the “promoter activity interaction Z-score” value [4, 9]?
A: -0.439 ± 0.11

Q: And the “promoter activity interaction Z-score” value [4, 10]?
A: -0.492 ± 0.1

Q: What about the “promoter activity interaction Z-score” value [4, 11] of the same compound?
A: 0.179 ± 0.43

Q: And the “promoter activity interaction Z-score” value [4, 12]?
A: 0.0538 ± 0.32

Q: And the “promoter activity interaction Z-score” value [4, 13]?
A: 0.191 ± 0.18

Q: What about the “promoter activity interaction Z-score” value [4, 14] of the same compound?
A: -0.287 ± 0.12

Q: What about the “promoter activity interaction Z-score” value [4, 15] of the same compound?
A: -0.23 ± 0.033

Q: And the “promoter activity interaction Z-score” value [4, 16]?
A: -0.24 ± 0.46

Q: What about the “promoter activity interaction Z-score” value [4, 17] of the same compound?
A: -0.537 ± 0.14

Q: What about the “promoter activity interaction Z-score” value [4, 18] of the same compound?
A: -0.409 ± 0.18

Q: What about the “promoter activity interaction Z-score” value [4, 19] of the same compound?
A: -0.158 ± 0.26

Q: And the “promoter activity interaction Z-score” value [4, 20]?
A: -0.753 ± 0.55

Q: What about the “promoter activity interaction Z-score” value [4, 21] of the same compound?
A: -2.18 ± 0.79

Q: And the “promoter activity interaction Z-score” value [4, 22]?
A: -0.598 ± 0.51

Q: And the “promoter activity interaction Z-score” value [4, 23]?
A: -2.53

Q: What about the “promoter activity interaction Z-score” value [5, 8] of the same compound?
A: -0.219 ± 0.23

Q: What about the “promoter activity interaction Z-score” value [5, 9] of the same compound?
A: -0.756 ± 0.2

Q: What about the “promoter activity interaction Z-score” value [5, 10] of the same compound?
A: -0.209 ± 0.28

Q: And the “promoter activity interaction Z-score” value [5, 11]?
A: -0.0836 ± 0.31

Q: And the “promoter activity interaction Z-score” value [5, 12]?
A: -0.0844 ± 0.072

Q: And the “promoter activity interaction Z-score” value [5, 13]?
A: 0.0702 ± 0.056

Q: And the “promoter activity interaction Z-score” value [5, 14]?
A: 0.0668 ± 0.073

Q: What about the “promoter activity interaction Z-score” value [5, 15] of the same compound?
A: -0.0496 ± 0.19

Q: And the “promoter activity interaction Z-score” value [5, 16]?
A: 0.227 ± 0.29

Q: What about the “promoter activity interaction Z-score” value [5, 17] of the same compound?
A: -0.466 ± 0.095

Q: What about the “promoter activity interaction Z-score” value [5, 18] of the same compound?
A: 0.0502 ± 0.2

Q: What about the “promoter activity interaction Z-score” value [5, 19] of the same compound?
A: -0.0174 ± 0.097

Q: And the “promoter activity interaction Z-score” value [5, 20]?
A: -1.42 ± 0.066

Q: And the “promoter activity interaction Z-score” value [5, 21]?
A: -2.06 ± 1.6

Q: And the “promoter activity interaction Z-score” value [5, 22]?
A: -1.76 ± 0.19

Q: And the “promoter activity interaction Z-score” value [5, 23]?
A: -2.39 ± 0.34

Q: And the “promoter activity interaction Z-score” value [6, 8]?
A: 0.251 ± 0.06

Q: What about the “promoter activity interaction Z-score” value [6, 9] of the same compound?
A: -0.00348 ± 0.14

Q: And the “promoter activity interaction Z-score” value [6, 10]?
A: 0.17 ± 0.16

Q: What about the “promoter activity interaction Z-score” value [6, 11] of the same compound?
A: 0.0148 ± 0.24

Q: And the “promoter activity interaction Z-score” value [6, 12]?
A: 0.182 ± 0.044

Q: And the “promoter activity interaction Z-score” value [6, 13]?
A: 0.121 ± 0.06

Q: What about the “promoter activity interaction Z-score” value [6, 14] of the same compound?
A: 0.225 ± 0.25

Q: What about the “promoter activity interaction Z-score” value [6, 15] of the same compound?
A: 0.066 ± 0.3

Q: What about the “promoter activity interaction Z-score” value [6, 16] of the same compound?
A: -0.0447 ± 0.15

Q: And the “promoter activity interaction Z-score” value [6, 17]?
A: -0.225 ± 0.1

Q: What about the “promoter activity interaction Z-score” value [6, 18] of the same compound?
A: -0.0284 ± 0.17

Q: And the “promoter activity interaction Z-score” value [6, 19]?
A: -0.179 ± 0.2

Q: What about the “promoter activity interaction Z-score” value [6, 20] of the same compound?
A: -0.209 ± 0.042

Q: And the “promoter activity interaction Z-score” value [6, 21]?
A: -0.312 ± 0.071

Q: What about the “promoter activity interaction Z-score” value [6, 22] of the same compound?
A: -0.223 ± 0.19

Q: What about the “promoter activity interaction Z-score” value [6, 23] of the same compound?
A: 0.193 ± 0.17

Q: What about the “promoter activity interaction Z-score” value [7, 8] of the same compound?
A: 0.0259 ± 0.64

Q: And the “promoter activity interaction Z-score” value [7, 9]?
A: 0.293 ± 0.38

Q: And the “promoter activity interaction Z-score” value [7, 10]?
A: -0.312 ± 0.38

Q: And the “promoter activity interaction Z-score” value [7, 11]?
A: -0.0825 ± 0.76

Q: What about the “promoter activity interaction Z-score” value [7, 12] of the same compound?
A: 0.373 ± 1.2

Q: What about the “promoter activity interaction Z-score” value [7, 13] of the same compound?
A: 0.241 ± 0.74

Q: And the “promoter activity interaction Z-score” value [7, 14]?
A: -0.132 ± 1.1

Q: And the “promoter activity interaction Z-score” value [7, 15]?
A: -0.287 ± 1.4

Q: And the “promoter activity interaction Z-score” value [7, 16]?
A: 0.132 ± 0.29

Q: And the “promoter activity interaction Z-score” value [7, 17]?
A: -0.365 ± 0.46

Q: And the “promoter activity interaction Z-score” value [7, 18]?
A: -0.311 ± 0.89

Q: What about the “promoter activity interaction Z-score” value [7, 19] of the same compound?
A: 0.17 ± 0.82

Q: And the “promoter activity interaction Z-score” value [7, 20]?
A: -0.425 ± 1.4

Q: What about the “promoter activity interaction Z-score” value [7, 21] of the same compound?
A: -0.436 ± 0.19

Q: And the “promoter activity interaction Z-score” value [7, 22]?
A: 0.622 ± 1.5

Q: And the “promoter activity interaction Z-score” value [7, 23]?
A: -0.234 ± 0.026
